Source: PubChem BioAssay (NCI)
This is part of a sample that, as a whole, favours compounds with a hit. Of some 83,000 tested, about 20% had one in any assay.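 Note: values are percent growth. 100 is the growth of untreated cells, values between 100 and 0 indicate rising inhibition; between -100 and 0 indicates cell death.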 Active and inactive are the calls of the source. Rule for the calls: active = growth percent below 10; inactive = the rest.

Key:
Test in all cases: NCI-60 one-dose screen, 48 h (100 = growth as untreated, 0 = no growth, -100 = all killed)
Settings in all cases: 10 µM unless noted
[1] = tested on: SR leukemia
[2] = tested on: RPMI-8226 leukemia
[3] = tested on: OVCAR-8 ovarian
[4] = tested on: OVCAR-5 ovarian
[5] = tested on: OVCAR-4 ovarian
[6] = tested on: SK-OV-3 ovarian
[7] = tested on: IGROV1 ovarian
[8] = tested on: OVCAR-3 ovarian
[9] = tested on: HS 578T breast
[10] = tested on: NCI/ADR-RES ovarian
[11] = tested on: T-47D breast
[12] = tested on: BT-549 breast
[13] = tested on: MDA-MB-435 melanoma
[14] = tested on: SW-620 colon
[15] = tested on: MCF7 breast
[16] = tested on: HCT-116 colon
[17] = tested on: HCC-2998 colon
[18] = tested on: KM12 colon

Measured: growth

C#CCn1cc(C=C2C(=O)NC(=S)NC2=O)c2cc(Cl)ccc21
inactive: [3] 12.1% | [4] 56.9% | [5] 56.1% | [6] 81.7% | [10] 19.5% | [11] 76.6% | [12] 24.6% | [13] 15% | [15] 10.6% | [18] 14.4%
active: [1] 4.92% | [2] -14.9% | [7] -40.6% | [8] -36.4% | [9] -0.874% | [14] -27.5% | [16] 2.51% | [17] -4.98%

CC(=O)c1c[nH]c2ccc(-c3ccnc(Nc4ccc(NC(=O)C5CCCC5)c(CN5CCOCC5)c4)n3)cc12
inactive: [6] 10.6%
active: [1] 3.58% | [2] -42.2% | [3] 7.02% | [4] -11.6% | [5] -14% | [7] -14.8% | [8] -7.43% | [9] -27.7% | [10] -4.77% | [11] -0.198% | [12] -7.17% | [13] -76% | [14] 0.153% | [15] -38.1% | [16] 0.944% | [17] -31.4% | [18] -64.1%

CC(=O)c1cccc(NS(=O)(=O)c2cccc(C(=O)Nc3ccc(Br)cc3)c2)c1
inactive: [1] 60.6% [25 µM] | [2] 30.4% [25 µM] | [3] 57.1% [25 µM] | [4] 77.9% [25 µM] | [5] 47.6% [25 µM] | [6] 58.1% [25 µM] | [7] 62.4% [25 µM] | [8] 66.1% [25 µM] | [9] 80.6% [25 µM] | [10] 34.7% [25 µM] | [11] 26.7% [25 µM] | [12] 46.9% [25 µM] | [13] 37.6% [25 µM] | [14] 67.4% [25 µM] | [15] 49% [25 µM] | [16] 39.9% [25 µM] | [17] 79.7% [25 µM] | [18] 56% [25 µM]

O=C(Nc1nc2ccc(S(=O)(=O)Nc3ccc(C4(C(F)(F)F)CC4)cc3)cc2[nH]1)c1cnccn1
active: [8] -18.6% | [13] -29.8% | [18] 9.67%
inactive: [1] 20% | [2] 30.3% | [3] 55.4% | [4] 56.8% | [5] 46.1% | [6] 58% | [7] 40.3% | [9] 17.6% | [10] 21% | [11] 31.7% | [12] 44.6% | [14] 18.5% | [15] 18.2% | [16] 26.2% | [17] 63.4%

COc1cc(Nc2cc(O)c3c(=O)cc(-c4ccccc4)oc3c2)cc(OC)c1
inactive: [1] 17.3% | [2] 17.1% | [3] 26.1% | [4] 45.5% | [5] 59.3% | [6] 35.9% | [7] 42.1% | [9] 12.4% | [10] 22.2% | [11] 55.2% | [12] 80.2% | [14] 24.9% | [15] 23.5% | [16] 13% | [17] 32.4% | [18] 21%
active: [8] 0.368% | [13] 4.04%

COc1cccc(CCC(=O)c2cc3c(N)c(C(=O)Nc4cccc(Cl)c4C)sc3nc2C)c1
active: [1] 9.08% | [2] 7.83% | [8] -8.82% | [9] 2.96% | [13] -54.8% | [17] 6.58%
inactive: [3] 24.1% | [4] 28.3% | [5] 36.9% | [6] 32.4% | [7] 24.4% | [10] 10.7% | [11] 28.2% | [12] 50.6% | [14] 34% | [15] 11.3% | [16] 13% | [18] 19.6%

C(=C\c1n(Cc2ccc3ccccc3c2)c(-c2ccccc2)c(-c2ccccc2)[n+]1Cc1ccc2ccccc2c1)/c1ccccc1
active: [1] -37.4% | [2] -43.9% | [3] -65.3% | [4] -95% | [5] -85.8% | [6] -60.1% | [7] -81.4% | [8] -90.3% | [9] -42.8% | [10] 8.24% | [11] -74.8% | [12] -83.2% | [13] -92% | [14] -86.9% | [15] -64.1% | [16] -80.9% | [17] -91.4% | [18] -83.5%

c1ccc2c(-c3c4ccsc4cc4[nH]c5ccccc5c34)c[nH]c2c1
inactive: [1] 25.7% | [2] 14.8% | [3] 56.9% | [4] 75.2% | [5] 40.8% | [6] 49.5% | [7] 38.1% | [8] 13.8% | [9] 33.4% | [10] 20.4% | [11] 26.3% | [12] 33.9% | [14] 25.4% | [15] 15% | [16] 17.5% | [17] 65.6% | [18] 14.9%
active: [13] 1.93%

C=C(C)[C@@H]1CC[C@]2(C(=O)NCCCN(CCC#N)CCC#N)CC[C@]3(C)[C@H](CC[C@@H]4[C@@]5(C)CCC(=O)C(C)(C)[C@@H]5CC[C@]43C)[C@@H]12
inactive: [1] 108% | [2] 101% | [3] 97.9% | [4] 103% | [5] 92.6% | [6] 93% | [7] 102% | [8] 107% | [9] 96.3% | [10] 103% | [11] 102% | [12] 95.5% | [13] 105% | [14] 101% | [15] 92.8% | [16] 97.3% | [17] 108% | [18] 104%

CN1CCN(CCCOc2ccc3ncnc(Nc4ccc(Oc5cccc(C(F)(F)F)c5)c(Cl)c4)c3c2)CC1
inactive: [3] 24.6% | [6] 21.4% | [8] 30.2% | [9] 26.8% | [10] 34.8% | [11] 19.2% | [12] 69.9%
active: [1] 4.03% | [2] -21.6% | [4] 5.84% | [5] 2.72% | [7] -53.7% | [13] -82% | [14] -71.6% | [15] -28.7% | [16] -62% | [17] -66.2% | [18] -3.45%

Fc1ccc(C2CC(c3cccc(Nc4ccncc4)c3)=NN2c2cc(Cl)cc(Cl)c2)cc1 (stereo not drawn)
inactive: [2] 20.9% | [4] 87.5% | [5] 15.8% | [6] 83.3% | [7] 25.1% | [8] 62.1% | [9] 57.8% | [10] 64.3% | [11] 74.6% | [12] 104% | [16] 98.8% | [17] 19.1%
active: [1] 2.89% | [3] -18.3% | [13] -22.5% | [14] -85.2% | [15] -25.6% | [18] -35.7%

CCCCCN1C=C/C(=C\C(=O)N(C)c2cccc3ccccc23)c2ccccc21
inactive: [1] 81.5% | [2] 78.5% | [3] 98.4% | [4] 109% | [5] 86.5% | [6] 99.6% | [7] 93.7% | [8] 96.9% | [9] 99.9% | [10] 106% | [11] 87.9% | [12] 99.4% | [13] 100% | [14] 94.3% | [15] 91.3% | [16] 86.9% | [17] 102% | [18] 103%

C=C1C(=O)O[C@H]2[C@H]1CC/C(COC(=O)CCCCCC(=O)OC/C1=C/CC[C@@]3(C)O[C@H]3[C@H]3OC(=O)C(=C)[C@@H]3CC1)=C\CC[C@@]1(C)O[C@@H]21
inactive: [3] 12.2% | [4] 51.2% | [5] 37.2% | [6] 94.6% | [9] 18.7% | [10] 46.9% | [12] 35.7% | [13] 30.8% | [15] 12.8% | [17] 84.5% | [18] 62.8%
active: [1] 3.39% | [2] 1.08% | [7] 7.45% | [8] 1.8% | [11] 1.26% | [14] 8.05% | [16] -37.3%

O=C(CCN1CCCC1)Nc1ccc2c(NCc3ccc(F)cc3)c3ccccc3nc2c1
inactive: [10] 70.3% | [12] 18.5%
active: [1] -13.2% | [2] -34.8% | [3] 2.58% | [4] 2.2% | [5] -30.9% | [6] -5.63% | [7] -2.1% | [8] -46.5% | [9] -9.73% | [11] -5.76% | [13] -53.4% | [14] -31.3% | [15] -12.2% | [16] -29.9% | [17] -32.5% | [18] -6.48%

O=C(Nc1ccc2cc3ccc(NC(=O)NC4CCCCC4)cc3nc2c1)NC1CCCCC1
active: [1] -0.865%
inactive: [2] 85.6% | [3] 93.4% | [4] 103% | [5] 92.8% | [6] 95.4% | [7] 99.9% | [8] 98.2% | [9] 36.4% | [10] 106% | [11] 81.9% | [12] 75% | [13] 95.3% | [14] 84.3% | [15] 47.3% | [16] 65.1% | [17] 101% | [18] 97%

Nc1c(C(=O)Nc2ccc(Cl)cc2)cc(-c2nc3ccccc3s2)c(=O)n1NS(=O)(=O)c1ccc(Cl)cc1
inactive: [1] 95.2% | [2] 92.6% | [3] 100% | [4] 101% | [5] 94.4% | [6] 101% | [7] 97.4% | [8] 105% | [9] 98.4% | [10] 105% | [11] 92.9% | [12] 122% | [13] 99.8% | [14] 96.9% | [15] 84.2% | [16] 98.6% | [17] 107% | [18] 99%
